An excerpt weighted towards active compounds, which were near 19% of everything screened.
uPA surface inh: qHTS for Inhibitors of Cell Surface uPA Generation; 0.31% of 330,000 active; Potency, µM (doses to about 38.3 µM), actives largely listed as inhibitors; AID 540303, 2011; cell surface uPA generation assay, qHTS; active means well fitted inhibition curve with a large enough effect; inconclusive means small, poorly fitted or top-dose-only effect; inactive means no such curve, though single readings can be large or run the other way; tested in mouse RAW 264.7 cells; further: nearly all actives have a fitted effect of over 55% in size
HT1080-NT tox: qHTS for induction of synthetic lethality in tumor cells producing 2HG: qHTS for the HT-1080-NT fibrosarcoma cell line. HT-1080-NT fibrosarcoma viability, CellTiter-Glo ATP luminescence, 48 h. Potency, µM (series often up to 46.1 µM), most hits filed as cytotoxic. 1.6% of 360,000 active;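 further: NT is the 2HG producing partner of a matched IDH1 knockdown line; nearly all actives have a fitted effect of over 55% in size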
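A 48-hour cytotoxicity screen used HT-1080-NT cells plated 2 hours before compound delivery. ATP-based CellTiter-Glo luminescence measured viability, normalized to DMSO and no-cell controls.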
DT40 TDP1 CPT: qHTS for Inhibitors of human tyrosyl-DNA phosphodiesterase 1 (TDP1): qHTS in cells in presence of CPT. Potency, µM (titrated, usually from 46.2 µM), actives largely listed as inhibitors. 12% of 420,000 active. chicken DT40 Tdp1-/-;hTDP1 cells + 20 nM CPT, ATP luminescence, 48 h; further: nearly all actives have a fitted effect of over 55% in size
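Cell growth measured by CellTiter-Glo luminescence after a minimum 48 h, 37 C compound exposure with 20 nM CPT in Tdp1-knockout DT40 cells stably expressing hTDP1, seeded 400/well; qHTS titration format.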
IL1B secr inh: qHTS for Inhibitors of Inflammasome Signaling: IL-1-beta AlphaLISA Primary Screen | THP-1 LPS/ATP IL-1B secretion, AlphaLISA, 16 h; stronger effect = lower value | activity change, % at 57.5 µM | 4.7% of 360,000 active | AID 743279, 2014; in the data active means activity change below about -50%; inconclusive means mostly about -30% to -49%
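Secreted IL-1B measured by AlphaLISA bead assay after 16 h compound exposure of THP-1 cells; compounds (final up to 57.5 uM) added 1 h before LPS (250 ng/mL) and ATP (1.25 mM) stimulation; lower signal means less secretion.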
DT40 TDP1 no CPT: qHTS for Inhibitors of human tyrosyl-DNA phosphodiesterase 1 (TDP1): qHTS in cells in absence of CPT. DT40 Tdp1-/- hTDP1 cells, no CPT, ATP luminescence, 48 h. Potency, µM (highest dose often 46.2 µM), hits mostly inhibitors. 15% of 420,000 active. AID 686978, 2013; further: nearly all actives have a fitted effect of over 55% in size
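No-CPT arm: Tdp1-/-;hTDP1 DT40 cells (400/well) plus compounds, incubated ≥48 hr at 37 °C. Readout CellTiter-Glo luminescence.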
HT1080 IDH1KD tx: qHTS for induction of synthetic lethality in tumor cells producing 2HG: qHTS for the HT-1080-IDH1KD cell line | 2% of 360,000 active | Potency, µM (top dose mostly 46.1 µM), actives largely listed as cytotoxic | AID 686971, 2013 | HT-1080 IDH1 knockdown viability, ATP luminescence, 48 h
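% activity derives from luminescence (CellTiter-Glo), normalised to DMSO and no-cell wells. HT-1080-IDH1KD cells, 750/well, had 48 h compound exposure at 37 °C.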
Hits are given with their value; - = inactive; ? = inconclusive; . = no result shown; ! = a repeat was not active. Unless noted, the call rests on the fitted dose curve; in most records, active means well fitted curve in the direction sought with a large enough effect; inconclusive means small, poorly fitted or top-dose-only effect, or another doubt; inactive means no such curve, though single readings can be large; an effect the other way counts as inactive or inconclusive.

SMILES	uPA surface inh	HT1080-NT tox	DT40 TDP1 CPT	IL1B secr inh	DT40 TDP1 no CPT	HT1080 IDH1KD tx
CCn1c(SCC(=O)Nc2cccc(S(=O)(=O)N(C)c3ccccc3)c2)nnc1C1CC1	-	-	?	-	?	-
COc1ccc(-c2nnc3ccc(SC(C)C)nn23)cc1OC	.	.	10µM	.	13µM	.
COc1cccc(-n2c(SCC(=O)N3CCc4ccccc43)nnc2-c2c[nH]c3ccccc23)c1	-	-	16µM	-	23µM	-
Cc1ccc(NC(=O)CCCn2c(=O)c3cccn3c3ccccc32)c(C)c1	.	.	15µM	.	15µM	.
Cc1cc(C)cc(N(C(=O)c2cc3ccccc3oc2=O)C2C=CS(=O)(=O)C2)c1 (configuration not stated)	-	-	?	-67	?	-
CC(=O)Nc1ccc(NC(=O)CSc2nc3ccccc3nc2N2CCOCC2)cc1	.	.	-	.	-	.
Cc1ccc2oc3c(c(=O)c2c1)C(c1ccccc1F)N(CCCN(C)C)C3=O (configuration not stated)	.	.	-	.	-	.
COC(=O)C1=C(CCc2ccccc2)NC(=O)NC1c1ccc(Br)cc1 (configuration not stated)	-	-	?	?	-	-
CC(C)(C)NC(=O)C(c1cc2ccccc2o1)n1c(-c2ccc(-c3ccccc3)cc2)nc2ccccc21 (configuration not stated)	.	?	16µM	-	?	?
Nc1c(Cl)ncnc1N/N=C/c1cccc(O)c1	?	-	-	-	-	-
Cc1ccc(S(=O)(=O)CCC(=O)Nc2sccc2C#N)cc1	-	-	?	-	20.6µM	-
Cc1cc(C)n(-c2ccc(Cl)c(C(=O)Nc3ccc(-c4nnc5n4CCCCC5)cc3)n2)n1	-	-	2.1µM	-	1.8µM	-
COc1ccc(CNS(=O)(=O)c2ccc(-n3cccn3)cc2)cc1	-	-	?	-	?	-
O=C(Cn1ncc2c3ccccc3n(Cc3ccccc3)c2c1=O)NCCCN1CCCCC1	.	.	-	.	?	.
O=C(CSc1ncnc2sc3c(c12)CCCCC3)NCc1ccco1	-	?	9.2µM	-	9.2µM	16µM
COc1cc(NC(=O)Cc2nn(C)c(=O)c3ccccc23)cc(OC)c1OC	.	-	?	-	?	-
O=C(O)C1CCC(NSc2ccccc2[N+](=O)[O-])CC1 (configuration not stated)	-	-	2.9µM	-	2.6µM	-
CC(=O)Nc1ccc(Cl)c(C(N)=O)c1	-	-	-	-	-	-
Cc1cccc(Nc2nnc(-n3nc(C)cc3C)c3ccccc23)c1	.	.	-	.	-	.
O=C(Cn1ncc2c3ccccc3n(Cc3ccc(F)cc3)c2c1=O)N1CCN(c2ncccn2)CC1	-	-	18µM	-	16µM	-
O=C1CN(C(=O)c2ccccc2Br)C(c2ccc(F)cc2)c2cc(F)ccc2N1 (configuration not stated)	-	-	-	-	-	-
CC(C)CCN1C(Nc2ccccc2)=NC[C@@H]1C	-	-	-	-	?	-
NC(=O)c1c(N)[nH]c(C(=O)c2ccccc2)c1-c1ccncc1	.	-	-	-	-	-
CCOC(=O)c1ccc(NC(=O)c2nn(C)c3c2COc2ccccc2-3)cc1	.	.	?	.	-	.
CCCC(O)c1nc2ccccc2n1CCCOc1ccc(Cl)cc1 (configuration not stated)	.	.	3.7µM	.	3.3µM	.
C=CCN(CC=C)C(=O)C(=O)c1cc(C)n(-c2ccc([N+](=O)[O-])cc2)c1C	-	-	?	-	15µM	-

Source: PubChem
